Measurements taken from PubChem BioAssay (NCATS).
Results filed as inconclusive are left out. Entries that show only a call come without a potency. The source made the active and inactive calls. Unless noted, the call rests on the fitted dose curve; in most records, active means well fitted curve in the direction sought with a large enough effect; inconclusive means small, poorly fitted or top-dose-only effect, or another doubt; inactive means no such curve, though single readings can be large; an effect the other way counts as inactive or inconclusive.

Columns and labels:
[1] = S16 Schwann cell viability assay (CellTiter-Glo assay) (AID 624031);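 further: cellular ATP luminescence as a viability measure; nearly all actives have a fitted effect of over 70% in size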
Outline: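 Native S16 rat Schwann cells in DMEM/10% FBS without phenol red were incubated overnight, then exposed to compounds for 24 h at 37 °C/5% CO2. Viability was read as ATP luminescence (CellTiter-Glo), normalized to no-cell wells and DMSO (0%).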

[2] = S16 Schwann cell PMP22 intronic element beta-lactamase assay (AID 624044; calls by dose curve; further: nearly all actives have a fitted effect of over 15% in size); settings: S16 rat Schwann cells, PMP22 element beta-lactamase FRET, 24 h; ratio activity, negative = inhibition: at 38.3 µM (top of the series)
Outline: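 Beta-lactamase reporter under a PMP22 intronic regulatory element in stable S16 rat Schwann cells; 24 h compound exposure. 460 nm blue signal normalized between DMSO (0%) and potassium clavulanate, with 535 nm FRET tracking viability; curves classed by r2 and response.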

AA1029 = test: qHTS profiling for inhibitors of Plasmodium falciparum proliferation (AID 504749); further: nearly all actives have a fitted effect of over 60% in size; further: potency means the concentration at half of the fitted maximal effect; settings: P. falciparum in erythrocytes, SYBR Green DNA, 72 h; series mostly up to 28.7 µM
Outline: (§1)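 Fluorescence of SYBR Green-bound parasite DNA, read at 485/535 nm, served as the growth measure. Infected erythrocytes were cultured with compound 72 h; artemisinin (0.29 uM) and DMSO wells defined the normalization range.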

CP192 = test: as above; settings: P. falciparum in erythrocytes, SYBR Green DNA, 72 h; series mostly up to 28.7 µM
Outline: as §1

CP203 = test: as above; settings: P. falciparum in erythrocytes, SYBR Green DNA, 72 h; series mostly up to 28.7 µM
Outline: as §1

CP211 = test: as above; settings: P. falciparum in erythrocytes, SYBR Green DNA, 72 h; series mostly up to 28.7 µM
Outline: as §1

CP217 = test: as above; settings: P. falciparum in erythrocytes, SYBR Green DNA, 72 h; series mostly up to 28.7 µM
Outline: as §1

CP247 = test: as above; settings: P. falciparum in erythrocytes, SYBR Green DNA, 72 h; series mostly up to 28.7 µM
Outline: as §1

CP252 = test: as above; settings: P. falciparum in erythrocytes, SYBR Green DNA, 72 h; series mostly up to 28.7 µM
Outline: as §1

CP260 = test: as above; settings: P. falciparum in erythrocytes, SYBR Green DNA, 72 h; series mostly up to 28.7 µM
Outline: as §1

CP291 = test: as above; settings: P. falciparum in erythrocytes, SYBR Green DNA, 72 h; series mostly up to 28.7 µM
Outline: as §1

CP335 = test: as above; settings: P. falciparum in erythrocytes, SYBR Green DNA, 72 h; series mostly up to 28.7 µM
Outline: as §1

DFO2036 = test: as above; settings: P. falciparum in erythrocytes, SYBR Green DNA, 72 h; series mostly up to 28.7 µM
Outline: as §1

DIV14 = test: as above; settings: P. falciparum in erythrocytes, SYBR Green DNA, 72 h; series mostly up to 28.7 µM
Outline: as §1

DIV17 = test: as above; settings: P. falciparum in erythrocytes, SYBR Green DNA, 72 h; series mostly up to 28.7 µM
Outline: as §1

ICS = test: as above; settings: P. falciparum in erythrocytes, SYBR Green DNA, 72 h; series mostly up to 28.7 µM
Outline: as §1

N140 = test: as above; settings: P. falciparum in erythrocytes, SYBR Green DNA, 72 h; series mostly up to 28.7 µM
Outline: as §1

PC26 = test: as above; settings: P. falciparum in erythrocytes, SYBR Green DNA, 72 h; series mostly up to 28.7 µM
Outline: as §1

PC49 = test: as above; settings: P. falciparum in erythrocytes, SYBR Green DNA, 72 h; series mostly up to 28.7 µM
Outline: as §1

TAB165 = test: as above; settings: P. falciparum in erythrocytes, SYBR Green DNA, 72 h; series mostly up to 28.7 µM
Outline: as §1

Structure (SMILES) | Potency [1] | Potency [2] | Potency (AA1029) | Potency (CP192) | Potency (CP203) | Potency (CP211) | Potency (CP217) | Potency (CP247) | Potency (CP252) | Potency (CP260) | Potency (CP291) | Potency (CP335) | Potency (DFO2036) | Potency (DIV14) | Potency (DIV17) | Potency (ICS) | Potency (N140) | Potency (PC26) | Potency (PC49) | Potency (TAB165)
CN1[C@H]2CC(OC(=O)[C@H](CO)c3ccccc3)C[C@H]1[C@H]1O[C@H]12 (some centres undefined) | inactive | inactive | inactive | inactive | inactive | inactive | inactive | inactive | inactive | inactive | inactive | inactive | inactive | inactive | inactive | inactive | inactive | inactive | inactive | inactive
CO[C@H]1/C=C/O[C@@]2(C)Oc3c(C)c(O)c4c(O)c(c5c(c4c3C2=O)NC2(CCN(CC(C)C)CC2)N=5)=NC(=O)/C(C)=C\C=C\[C@H](C)[C@H](O)[C@@H](C)[C@@H](O)[C@@H](C)[C@H](OC(C)=O)[C@@H]1C | inactive | inactive | 11.2 µM (active) | – | – | inactive | 8.91 µM (active) | – | 8.91 µM (active) | 8.91 µM (active) | – | 13.5 µM (active) | – | 8.49 µM (active) | 10.7 µM (active) | 8.91 µM (active) | 8.91 µM (active) | 10.7 µM (active) | – | 7.94 µM (active)
